Source: PubChem BioAssay (National Center for Advancing Translational Sciences (NCATS))
Tau FP inhib: qHTS for Inhibitors of Tau Fibril Formation, Fluorescence Polarization; Microtubule-associated protein tau (Homo sapiens), P10636; K18 P301L tau heparin fibrillization, Alexa594 FP, 6 h; Potency, µM (doses to about 57.7 µM), for inactives: at the highest dose activity, negative = inhibition, usual class: inhibitors; actives 0.39% (n = 280,000); AID 1468, 2008; active = well fitted curve in the direction sought with a large enough effect; inconclusive = small, poorly fitted or top-dose-only effect, or another doubt; inactive = no such curve, though single readings can be large; an effect the other way counts as inactive or inconclusive; also: potency is read from the fitted curve at half-maximal effect; % is scaled to controls: 0 for no effect and ±100 for the full control effect; nearly all actives have a fitted effect of over 55% in size
Target sequence (P10636 561-689 P618L limits assumed): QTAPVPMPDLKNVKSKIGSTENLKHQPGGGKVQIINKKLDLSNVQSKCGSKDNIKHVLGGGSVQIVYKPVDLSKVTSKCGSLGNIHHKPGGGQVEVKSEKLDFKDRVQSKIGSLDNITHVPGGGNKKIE
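Heparin (20 uM) drove fibril formation of recombinant tau K18 P301L, 15 uM unlabeled with 0.24 uM Alexa 594 label, for 6 hr at 37 C in 100 mM sodium acetate pH 7. Fluorescence polarization (555/632 nm) read 1 hr after 30 uM ThT.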
Coupling enz: qHTS Assay for Inhibitors of Fructose-1,6-bisphosphate Aldolase from Giardia Lamblia: Coupling assay counterscreen. coupling enzyme system counterscreen, AmpLite Red fluorescence. activity change, negative = inhibition, % at 58.2 µM, hits read low. AID 2472, 2010. actives 0.67% (n = 290,000); in the data active = activity change below about -30%; also: % is scaled to controls: 0 for no effect and ±100 for the full control effect
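Counterscreen of the coupled detection system alone, without aldolase: glyceraldehyde-3-phosphate coupling enzymes plus AmpLite Red readout. Compounds at 57.5 uM final, 10 min RT preincubation, 20 min RT reaction, fluorescence 525/598 nm.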
Tau fluor cs: Counterscreen qHTS for Inhibitors of Tau Fibril Formation, Fluorescence Polarization; Potency, µM (top dose mostly 57.7 µM), for inactives: at the top dose activity change, negative = decrease; actives 0.93% (n = 280,000); tau K18 P301L Alexa594 fluorescence, heparin fibrillization; active = well fitted curve in the direction sought with a large enough effect; inconclusive = small, poorly fitted or top-dose-only effect, or another doubt; inactive = no such curve, though single readings can be large; an effect the other way counts as inactive or inconclusive; also: potency is read from the fitted curve at half-maximal effect; % is scaled to controls: 0 for no effect and ±100 for the full control effect; nearly all actives have a fitted effect of over 55% in size
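Human K18 P301L tau (15 uM unlabeled plus 0.24 uM Alexa 594-labeled, final) in 100 mM sodium acetate pH 7 was mixed with compound and 20 uM heparin and incubated 6 hr at 37 C.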
USP1-UAF1 inh: Inhibitors of USP1/UAF1: Primary Screen; recombinant USP1/UAF1, Ub-Rhodamine cleavage fluorescence; Potency, µM (titrated, usually from 57.1 µM), without a hit: at the highest dose activity change, negative = inhibition, most hits filed as inhibitors; actives 0.23% (n = 390,000); active = well fitted curve in the direction sought with a large enough effect; inconclusive = small, poorly fitted or top-dose-only effect, or another doubt; inactive = no such curve, though single readings can be large; an effect the other way counts as inactive or inconclusive; also: potency is read from the fitted curve at half-maximal effect; % is scaled to controls: 0 for no effect and ±100 for the full control effect; nearly all actives have a fitted effect of over 60% in size
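In this screen, compounds sit with the deubiquitinase complex (1nM) for 15 min at room temperature before Ub-Rho is added at 150nM final. Fluorescence rise is then followed for 6 reads every 60 seconds.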
Tau ThT inhib: qHTS for Inhibitors of Tau Fibril Formation, Thioflavin T Binding; Microtubule-associated protein tau (Homo sapiens), P10636; recombinant tau K18 P301L, heparin-induced fibrillization, ThT fluorescence; Potency, µM (highest dose often 57.4 µM), for the others: at the top dose activity, negative = inhibition, hits mostly inhibitors; actives 2.1% (n = 270,000); active = well fitted curve in the direction sought with a large enough effect; inconclusive = small, poorly fitted or top-dose-only effect, or another doubt; inactive = no such curve, though single readings can be large; an effect the other way counts as inactive or inconclusive; also: potency is read from the fitted curve at half-maximal effect; % is scaled to controls: 0 for no effect and ±100 for the full control effect; nearly all actives have a fitted effect of over 55% in size
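Using a mix of unlabeled (15 uM) and Alexa 594-labeled (0.24 uM) tau K18 P301L, heparin-triggered fibrillization over 6 hr at 37 C was scored by ThT fluorescence.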
Casp1 catalase: Concentration-Response Counterscreen for Redox Active Inhibitors of Caspase-1: Catalase. shares compounds with Coupling enz. caspase-1 Ac-WEHD-AFC fluorescence rate, catalase buffer. Potency, µM (doses to about 57.5 µM), for the others: at the top dose activity change, negative = inhibition, usual class: inhibitors. 30 tested, under 10 active. AID 888, 2007
CASP1 inh CRC: Confirmation Concentration-Response Assay for Allosteric/Competitive Inhibitors of Caspase-1; Potency, µM (highest dose often 57.5 µM), for inactives: at the highest dose activity change, negative = inhibition, hits mostly inhibitors; actives 20% (n = 60); shares compounds with Coupling enz; purified caspase-1, fluorogenic substrate cleavage
Casp7 confirm: Confirmation Concentration-Response Assay for Allosteric/Competitive Inhibitors of Caspase-7; shares compounds with Coupling enz; recombinant caspase-7, fluorogenic substrate cleavage; Potency, µM (series often up to 57.5 µM), for inactives: at the highest dose activity change, negative = inhibition, usual class: inhibitors; 60 tested, under 10 active; AID 897, 2007; active = well fitted inhibition curve with a large enough effect in the main read-out, with a control signal flat, not every such curve was filed as active; inconclusive = small, poorly fitted or top-dose-only effect, or a change in a side signal; inactive = no such curve, though single readings can be large or run the other way
Target sequence (P55210 24-198 limits assumed): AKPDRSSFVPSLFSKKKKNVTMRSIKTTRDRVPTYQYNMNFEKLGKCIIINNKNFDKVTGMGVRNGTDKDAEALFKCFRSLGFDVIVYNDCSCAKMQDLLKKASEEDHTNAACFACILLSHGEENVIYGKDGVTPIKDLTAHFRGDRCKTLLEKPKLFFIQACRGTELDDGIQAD
Target sequence (P55210 207-303 limits assumed): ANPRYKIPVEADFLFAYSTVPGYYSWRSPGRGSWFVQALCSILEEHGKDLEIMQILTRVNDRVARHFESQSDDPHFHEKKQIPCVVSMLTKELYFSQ
CASP7 redox cys: Concentration-Response Counterscreen for Redox Active Inhibitors of Caspase-7: Cysteine | shares compounds with Coupling enz | caspase-7 enzyme with cysteine, fluorogenic substrate, redox counterscreen | Potency, µM (top dose mostly 57.5 µM), for inactives: at the top dose activity change, negative = inhibition, most hits filed as inhibitors | 60 tested, under 10 active
CASP7 redox cat: Concentration-Response Counterscreen for Redox Active Inhibitors of Caspase-7: Catalase; shares compounds with Coupling enz; Caspase-7 Ac-DEVD-AFC fluorescence rate, catalase buffer; Potency, µM (highest dose often 57.5 µM), inactives show at the highest dose activity, negative = inhibition, most hits filed as inhibitors; 30 tested, under 10 active
Casp1 cysteine: Concentration-Response Counterscreen for Redox Active Inhibitors of Caspase-1: Cysteine; recombinant caspase-1, fluorogenic substrate, cysteine buffer; shares compounds with Coupling enz; 60 tested, under 10 active; Potency, µM (highest dose often 57.5 µM), for the others: at the top dose activity change, negative = inhibition, actives largely listed as inhibitors
Numbers without * were called inactive. In the library only some 2.3% were active in any assay of this set; here they are far more common. Unless noted, calls follow the shape of the dose curve; as a rule, active = well fitted inhibition curve with a large enough effect in the main read-out, with a control signal flat; inconclusive = small, poorly fitted or top-dose-only effect, or a change in a side signal; inactive = no such curve, though single readings can be large or run the other way.

`CC(=O)OC[C@H](N)C(=O)c1ccccc1` gave Tau FP inhib 5%, Coupling enz 4, Tau fluor cs -10% and Tau ThT inhib -13%.
COc1cc2c(cc1O)C[C@H]1c3c(cc(OC)c(O)c3-2)CCN1C was read as Tau FP inhib inconclusive, Coupling enz -12, Tau fluor cs inconclusive, Tau ThT inhib 14µM*, CASP1 inh CRC 32µM*, Casp7 confirm -68%, CASP7 redox cys -4% and Casp1 cysteine -5%.
Screening CCOc1ccc2cc(C#N)c(=O)oc2c1 returned Coupling enz -1.
COc1ccc(/C=C/C(=O)Nc2ccc(C)cc2)cc1 was read as Tau FP inhib inconclusive, Tau fluor cs -22%, USP1-UAF1 inh -15% and Tau ThT inhib 12%.
`CCn1nc(-c2ccccc2)nc2c(=O)n(C)c(=O)nc1-2` gave Tau FP inhib inconclusive, Coupling enz -61*, Tau fluor cs -10%, Tau ThT inhib 16µM*, Casp1 catalase 0.79µM*, CASP1 inh CRC 1µM*, Casp7 confirm 1.6µM*, CASP7 redox cys -3%, CASP7 redox cat inconclusive and Casp1 cysteine -20%.
For CC(C)CCn1c(N)c(C(=O)NCc2cccs2)c2nc3ccccc3nc21 the results were Tau FP inhib inconclusive, Coupling enz -21, Tau fluor cs inconclusive, USP1-UAF1 inh inconclusive and Tau ThT inhib -16%.
`C=C1C(=O)OC2C1CCC(C)C1(O)C=CC(=O)C21C` (centres undefined) gave USP1-UAF1 inh -11%.
`COc1cc2c(cc1OC)-c1c(OC)c(OC)c(C=O)c3c1[C@H](C2)N(C)CC3` gave Tau FP inhib inconclusive, Coupling enz -22, Tau fluor cs inconclusive, Tau ThT inhib 22µM*, CASP1 inh CRC inconclusive, Casp7 confirm -17%, CASP7 redox cys -4% and Casp1 cysteine inconclusive.
Cc1cc(C=C2C(=O)N(C)C(=S)N(C)C2=O)c(C)n1C1CCCCC1 was read as Tau FP inhib -10%, Coupling enz 1, Tau fluor cs -19%, USP1-UAF1 inh -18% and Tau ThT inhib inconclusive.
